Screening data from PubChem.
DT40 TDP1 CPT = growth inhibition of DT40 Tdp1-/-;hTDP1 cells with camptothecin (screen for TDP1 inhibitors) | chicken DT40 Tdp1-/-;hTDP1 cells + 20 nM CPT, ATP luminescence, 48 h | 420,000 tested, 12% active | Potency, µM (titrated, usually from 46.2 µM), usual class: inhibitors; note: nearly all actives have a fitted effect of over 55% in size
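Cell growth measured by CellTiter-Glo luminescence after a minimum 48 h, 37 C compound exposure with 20 nM CPT in Tdp1-knockout DT40 cells stably expressing hTDP1, seeded 400/well; qHTS titration format.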
HT1080 IDH1KD tx = HT-1080 IDH1 knockdown cell toxicity (counter line). HT-1080 IDH1 knockdown viability, ATP luminescence, 48 h. Potency, µM (doses to about 46.1 µM), usual class: cytotoxic. 360,000 tested, 2% active. AID 686971
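Viability of IDH1-knockdown HT-1080 fibrosarcoma cells was assessed by CellTiter-Glo after 48 h at 37 °C with titrated compound; concentration-effect curves were classified by fit quality and response size.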
HT1080-NT tox = kills 2HG-producing HT-1080-NT fibrosarcoma cells. HT-1080-NT fibrosarcoma viability, CellTiter-Glo ATP luminescence, 48 h. Potency, µM (highest dose often 46.1 µM), most hits filed as cytotoxic. 360,000 tested, 1.6% active;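 note: NT is the 2HG producing partner of a matched IDH1 knockdown line; nearly all actives have a fitted effect of over 55% in size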
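Viability by CellTiter-Glo luminescence after 48 h compound exposure at 37C of HT-1080-NT cells (750/well, RPMI, 5% FBS). % activity scaled between DMSO wells and medium-only wells, then curve-fitted and categorized by curve class.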
IL-1B inflam inh = inflammasome signaling inhibition, IL-1 beta readout. activity change, % at 57.5 µM. AID 743279. THP-1 LPS/ATP IL-1B secretion, AlphaLISA, 16 h; hits give low values. 360,000 tested, 4.7% active; in the data active = activity change below about -50%; inconclusive = mostly about -30% to -49%
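THP-1 cells pretreated 1 hr with compounds (up to 57.5 uM final), then stimulated with LPS (250 ng/mL final) plus ATP (1.25 mM final); secreted IL-1B measured by AlphaLISA after 16 hr, decreased signal indicating inhibition.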
DT40 TDP1 no CPT = qHTS for Inhibitors of human tyrosyl-DNA phosphodiesterase 1 (TDP1): qHTS in cells in absence of CPT | DT40 Tdp1-/- hTDP1 cells, no CPT, ATP luminescence, 48 h | Potency, µM (doses to about 46.2 µM), hits mostly inhibitors | 420,000 tested, 15% active; note: nearly all actives have a fitted effect of over 55% in size
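Growth of hTDP1-complemented DT40 Tdp1-knockout cells is measured by ATP luminescence after at least 48 hr compound exposure at 37 °C, with DMSO substituting for the 20 nM CPT used in the parallel screen.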
Numbers stand for hits; i = inactive; ? = inconclusive; nt = no result shown; ! = not confirmed by another sample; [ ] = another dose, or the depositor's remark. Shown are actives, neighbours in structure and some others; about 19% of the full set was active somewhere. Unless noted, calls come from the whole dose curve; as a rule, active = well fitted curve in the direction sought with a large enough effect; inconclusive = small, poorly fitted or top-dose-only effect, or another doubt; inactive = no such curve, though single readings can be large; an effect the other way counts as inactive or inconclusive.

SMILES	DT40 TDP1 CPT	HT1080 IDH1KD tx	HT1080-NT tox	IL-1B inflam inh	DT40 TDP1 no CPT
COc1cc([N+](=O)[O-])ccc1NC(=S)NNC(=O)CCC(=O)Nc1ccccc1Cl	i	i	i	i	i
COc1ccc(CNC(=O)CSc2nnc(C)s2)cc1	i	i	i	i	i
CCOc1ccc(CN(CCc2ccc3c(c2)OCO3)Cc2cc(OC)c(OC)cc2OC)cc1	?	nt	nt	nt	15µM
CC(=O)c1cc(-c2ccccc2)n(CC(=O)N2CCN(C3CCCC3)CC2)c1C	?	i	i	i	23µM
COc1ccc(N2CCN(C(=O)CCS(=O)(=O)c3ccc4c(c3)NC(=O)C(C)S4)CC2)cc1 (stereo unspecified)	?	i	i	i	10µM
COc1ccc(S(=O)(=O)N2CCCOC2CNC(=O)C(=O)NCCc2ccco2)cc1 (stereo unspecified)	i	i	i	i	i
COc1ccccc1-c1cn[nH]c1-c1ccc(OCc2ccc(F)cc2)cc1O	?	?	?	-51.6	?
Cc1cnc(SCC2CCCO2)nc1C1CCCN(C(=O)c2ccc(S(N)(=O)=O)cc2)C1 (stereo unspecified)	i	nt	nt	nt	?
CON(c1nc(Cl)nc(N(C)C)n1)S(=O)(=O)c1ccc(C)cc1	i	?	i	-63	16µM
COc1ccc2cc(CN(Cc3ccco3)C(=S)NCC3CCCO3)c(=O)[nH]c2c1 (stereo unspecified)	?	i	i	i	?
O=C(N/N=C/c1ccc(F)cc1)c1c(O)c2ccccc2[nH]c1=O	4.61µM	i	i	i	5.17µM
O=C(CCl)N1c2ccccc2OCC1c1ccccc1 (stereo unspecified)	2.31µM	i	i	-93.6	2.59µM
O=C(Nc1ccccc1N1CCCC1)c1cccc(Cl)c1Cl	i	i	i	i	?
Cn1c(=O)n(C)c2cc([N+](=O)[O-])c(N3CCN(C(=O)c4ccccc4)CC3)cc21	15µM	i	i	i	18µM
CCOc1nc(C#N)nc(N2CCOCC2)n1	?	nt	nt	nt	11.2µM
Cc1ccc(CN2CCN(Cc3cccc4nccnc34)CC2CCO)cc1 (stereo unspecified)	?	i	i	i	i
CCCN(C(=O)CSCc1ccc(C)cc1)c1c(N)n(Cc2ccccc2)c(=O)[nH]c1=O	i	i	i	i	i
Cc1cc(C)cc(NC(=O)CSc2nnc(CNC(=O)c3ccco3)n2C)c1	?	i	i	i	29µM
CCCCN1C(=O)C(CC(=O)NCCCCc2ccccc2)CC(C(=O)N(C)C)=C1C (stereo unspecified)	i	i	i	i	?
COc1ccc(-c2cc(=O)oc3cc(OCC(=O)NCC4CCC(C(=O)O)CC4)ccc23)cc1 (stereo unspecified)	i	i	i	i	i
Cc1ccc(N/N=C/c2c(O)cc(C)oc2=O)cc1	?	?	?	i	?
CC1C(=O)N(Cc2cn(CC3CCCCC3)nn2)CCS(=O)(=O)N1Cc1ccc(-c2ccncc2)cc1 (stereo unspecified)	i	i	i	?	i
Cc1ccc(C)c(S(=O)(=O)/N=C2\C=C(NS(=O)(=O)c3ccccc3)C(=O)c3ccccc32)c1	16µM	i	i	i	16µM
CCOC(=O)N1CCC(=NNC(=O)Cn2ccc(C(F)(F)F)n2)CC1	i	i	i	i	i
Cc1cccc2nc(CSc3nc4ccccc4[nH]3)cn12	i	i	i	-66	i
SMILES	DT40 TDP1 CPT	HT1080 IDH1KD tx	HT1080-NT tox	IL-1B inflam inh	DT40 TDP1 no CPT
Cc1ccc(NC(=O)CNC(C)c2ccccc2)cc1 (stereo unspecified)	i	i	i	i	i
Cc1ccc(Cn2c(SCc3ccc(C(=O)NCCc4ccccc4)cc3)nc3ccncc32)cc1	15µM	nt	nt	nt	12µM
Cc1ccccc1-c1cccc([C@@H]2C[C@H]3[C@H](CON3C)CN2Cc2ccccc2)c1	23.1µM	?	i	i	16.4µM
CC1C(=O)N(Cc2cn(CC3CCCCC3)nn2)CCS(=O)(=O)N1Cc1ccc(-c2ccc(Cl)c(Cl)c2)cc1 (stereo unspecified)	10µM	i	?	i	9.2µM
O=C(CSc1nnc(-c2ccncc2)o1)N1CCCC1	i	i	i	i	i
Cc1nn(Cc2ccc(F)cc2)c(C)c1NC(=O)c1cc(-c2ccc3c(c2)OCO3)on1	?	i	?	i	13µM
O=[N+]([O-])c1cccc2c(N3CCOCC3)ccnc12	?	i	?	i	15µM
COc1c([N+](=O)[O-])cc(C(=O)NNC(=O)c2ccc(C)cc2)cc1[N+](=O)[O-]	i	i	i	i	i
COc1cc(CNCc2cc3ccc(F)cc3nc2N2CCOCC2)cc(OC)c1OC	i[9.04 µM]	nt	nt	nt	i
CCN(CC)Cc1c(CC(C)C)oc(C)c1C(=O)O	i	i	i	i	i
Nc1n[nH]c(-c2ccccc2)c1-c1ccccc1	i	i	i	i	i
Cc1ccc(-n2ncc3c(N(CC(C)C)CC(C)C)ncnc32)c(C)c1	20.6µM	nt	nt	nt	?
COc1cccc(C(O)c2nc(-c3ccc(F)c(Cl)c3)cs2)c1 (stereo unspecified)	16µM	?	?	i	?
CCOC(=O)c1c(C)cc2c(CO)n[nH]c(=O)c2c1C	?	i	i	i	?
CCN(CC)S(=O)(=O)c1cccc(C(=O)OCC(=O)c2ccc3c(c2)OCCO3)c1	i	i	i	i	?
O=C(CN1CCOCC1)Nc1ccc(F)cc1	i	i	i	i	i
O=c1cc(-c2ccccc2)nc(Sc2ccc([N+](=O)[O-])cc2[N+](=O)[O-])[nH]1	?	i	i	-63	?
COc1ccc(/C=C/C(=O)C2(O)CCCCC2)cc1OC	?	?	?	-91.4	?
CCS(=O)(=O)c1nnnn1-c1ccccc1S(C)(=O)=O	?	13µM	18µM	-97	?
C[C@@H](C(=O)Nc1ccc2ccccc2c1)[C@@H]1C[C@@]1(C)[C@@H](NC(=O)c1cnccn1)c1ccccc1	25.9µM	i	i	i	?
COc1ccc(CCNC(=O)CCc2c(C)nc3c(c(C)nn3-c3ccc(C)c(C)c3)c2C)cc1OC	20.6µM	nt	nt	nt	16.4µM
O=C(CSC1=NCCN1)Nc1ccccc1[N+](=O)[O-]	?	i	i	-119.0	20.6µM
COc1ccc(NC(=O)Nc2ccc3c(c2)C(=O)N([C@H](C)CO)C[C@H](C)[C@@H](CN(C)S(=O)(=O)c2ccccc2)O3)cc1	?	i	i	i	?
O=C(Nc1ccccc1[N+](=O)[O-])C1(c2ccccc2)CCOCC1	?	i	i	i	16.4µM
COc1ccc(C(CNC(=O)c2cccc(S(=O)(=O)NCc3ccccc3)c2)N2CCOCC2)cc1 (stereo unspecified)	?	i	i	i	20.6µM
SMILES	DT40 TDP1 CPT	HT1080 IDH1KD tx	HT1080-NT tox	IL-1B inflam inh	DT40 TDP1 no CPT
Cn1c(=O)c2c(ncn2CC(=O)OCC(=O)NCc2ccccc2Cl)n(C)c1=O	i	i	i	i	i
CCOC(=O)N1CCN(C(=O)c2cc3cc(OC)c(OC)cc3[nH]2)CC1	i	i	i	i	i
CCC(=O)N1CCc2cc(S(=O)(=O)NCCC(=O)Nc3ccc(OC)c(Cl)c3)ccc21	?	nt	nt	nt	i
COc1ccccc1N(C1=NCCCS1)S(=O)(=O)c1ccc(C(C)(C)C)cc1	21µM	i	i	i	23µM
O=C(CSc1nc2ccccc2o1)N1c2ccccc2Sc2ccc(C(F)(F)F)cc21	?	i	i	i	20.6µM
O=C(O)[C@H]1CN(CCCP(=O)(O)O)CCN1	i	nt	nt	nt	i
